Compound activity deposited in PubChem by National Center for Advancing Translational Sciences (NCATS).
Most compounds without a hit are left out; they make up all but 19% or so of the library.
Shiga inhibitor – Shiga toxin inhibition | Vero cells, Shiga toxin protein synthesis inhibition reporter | inhibition, % at 38.7 µM | actives 9.2% (n = 290,000); in the data active = inhibition mostly above about 28%, no sharp cut-off; inactive = mostly below about 43%
CHX counter – counter-screen hit for Shiga toxin inhibitors, cycloheximide; cell reporter, cycloheximide protein synthesis inhibition counterscreen; max response, %; actives 12% (n = 300,000); in the data active = max response mostly above about 13%, no sharp cut-off; inactive = mostly below about 14%; note: read at 38.3 µM for the half of the compounds with a filed dose
SARS PLP yeast – SARS-CoV PLP inhibition in yeast; S. cerevisiae expressing SARS-CoV PLpro, growth rescue; Potency, µM (titrated, usually from 32.9 µM), hits mostly activators; actives 0.19% (n = 330,000); calls by dose curve; note: nearly all actives have a fitted effect of over 55% in size
Pf growth 96h – inhibits malaria parasite growth, 96 h; P. falciparum luciferase reporter growth, 96 h; Potency, µM (series often up to 28.7 µM), hits mostly inhibitors; actives 6.9% (n = 320,000); AID 504834
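P. falciparum expressing integrated firefly luciferase, in erythrocytes at 2% hematocrit, 0.05% parasitemia, incubated with compounds 96 h at 37 C, 5% CO2. Growth inhibition read as loss of luminescence; two-generation exposure targets delayed-death apicoplast inhibitors.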
Pf growth 48h – P. falciparum growth inhibition at 48 hours (one generation). P. falciparum luciferase growth in erythrocytes, 48 h. Potency, µM (series often up to 28.7 µM), hits mostly inhibitors. actives 5.9% (n = 310,000). AID 504832
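Luminescence readout; reporter = integrated firefly luciferase in P. falciparum. RBC culture at 2% hematocrit, 0.1% parasitemia final, 37 C/5% CO2; decreased signal taken as growth inhibition.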
AMA1-RON2 inh – disrupts binding of P. falciparum AMA1 to RON2 | AlphaScreen AMA1-biotinylated RON2 peptide binding | actives 0.2% (n = 360,000) | Potency, µM (doses to about 58.2 µM), hits mostly inhibitors; note: nearly all actives have a fitted effect of over 45% in size
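AMA1 (3D7) with his tag at 25 nM final met compounds first, then biotinylated RON2 peptide at 25 nM; detection used donor plus acceptor beads, 10 µg/mL apiece, read by AlphaScreen after 30 min at room temperature.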
Each line names hits and unclear results; the compound was inactive in the other large screens. Unless noted, calls come from the whole dose curve; as a rule, active = well fitted curve in the direction sought with a large enough effect; inconclusive = small, poorly fitted or top-dose-only effect, or another doubt; inactive = no such curve, though single readings can be large; an effect the other way counts as inactive or inconclusive.

CC(Sc1nnc(-c2cccs2)n1Cc1ccccc1)C(=O)NCc1ccc2c(c1)OCO2 (stereo not drawn)	Pf growth 96h 8.3µM (no result: Pf growth 48h)
C[C@H](CO)N1C[C@H](C)[C@@H](CN(C)Cc2ccc(C(=O)O)cc2)OCc2cnnn2CCCC1=O	none (no result: Shiga inhibitor, CHX counter, SARS PLP yeast, Pf growth 96h, Pf growth 48h)
CCC(=O)C1CCCN(C(=O)CCc2nnc(-c3ccc4c(c3)OCO4)o2)C1 (stereo not drawn)	Shiga inhibitor 51, CHX counter 38, Pf growth 96h inconclusive
CCOc1ccc(NC(=O)CC2C(=O)N(c3ccc(OC)c(Cl)c3)C(=S)N2C2CC2)cc1 (stereo not drawn)	Pf growth 96h inconclusive, Pf growth 48h inconclusive
Cc1[nH]c2ccccc2c1C(=O)CSC(=S)N1CCCCC1	Shiga inhibitor 85, CHX counter 95
CCOCCn1c(CN(Cc2ccccc2)Cc2ccccc2)nc2c1c(=O)n(C)c(=O)n2C	Pf growth 96h 1.3µM (no result: Pf growth 48h)
CCCC(=O)Nc1ccc(S(=O)(=O)N2CCC(c3nc4ccccc4[nH]3)CC2)cc1	Pf growth 96h 5.2µM, Pf growth 48h 13µM (no result: Shiga inhibitor, CHX counter)
COc1ccc(C(CNC(=O)c2cccc(S(=O)(=O)Nc3ccc(F)cc3)c2)N(C)C)cc1 (stereo not drawn)	Pf growth 96h 9.3µM, Pf growth 48h 12µM (no result: Shiga inhibitor, CHX counter)
O=C(NC(=S)Nc1nc(-c2cccc([N+](=O)[O-])c2)cs1)c1cc(Cl)ccc1Cl	Pf growth 48h inconclusive
CC(=O)c1ccc(NC(=O)C2C3CCC(C3)C2C(=O)O)cc1 (stereo not drawn)	Pf growth 96h 13µM
CCOC(=O)/C=C/C(=O)OCC(=O)Nc1ccc(OC)c(Cl)c1	CHX counter 12
C=CCNc1nc(NCc2ccccc2)c(C#N)c2c1CN(C)CC2	Pf growth 48h inconclusive
O=S1(=O)Nc2c(ccc3cccnc23)-c2ccccc21	Pf growth 48h 2.6µM
CC(=O)Nc1cc(C(=O)NCc2ccco2)ccc1Sc1ccc(C)cc1	Pf growth 96h inconclusive
O=[N+]([O-])c1cccc2ccc(/C=C/c3ccc(C(F)(F)F)cc3)nc12	CHX counter 21, Pf growth 48h inconclusive
CN(C)c1ccc(/C=N/NC(=O)c2ccccc2O)o1	Shiga inhibitor 131, CHX counter 20, SARS PLP yeast inconclusive, Pf growth 96h inconclusive
O=C(c1cc2ccccc2oc1=O)N(Cc1cccs1)Cc1cccs1	Pf growth 96h inconclusive
COc1ccc2[nH]cc(C(=O)CN3CCN(C4CCCCC4)CC3)c2c1	none
Cc1cc(=O)oc(C)c1C(=O)Nc1c(C)n(C)n(-c2ccccc2)c1=O	none
CCCCCCCCOc1c(OC)cc(/C=C/C(=O)N2CCN(c3ccc(C)c(C)c3)CC2)cc1OC	none (no result: SARS PLP yeast, Pf growth 96h, Pf growth 48h, AMA1-RON2 inh)
COC(=O)[C@@]12C[C@@H](CC(=O)NCc3ccc(C)o3)C(=O)N(Cc3ccccc3)C1=CCC(C)(C)C2	none (no result: Shiga inhibitor, CHX counter, SARS PLP yeast, Pf growth 96h, Pf growth 48h)
O=C(NNC(=O)c1ccccc1OCc1ccc(F)cc1)c1ccccc1O	CHX counter 14.7, Pf growth 96h 8.28µM, Pf growth 48h inconclusive
Cc1ccc(C2C=C(c3ccc4c(c3)OCO4)Nc3ncnn32)cc1 (stereo not drawn)	Pf growth 96h 12µM, Pf growth 48h inconclusive
COc1ccc(C(=O)CCNc2ccc3c(c2)OCCO3)cc1	Shiga inhibitor 58.6
Cc1c(C(=O)NCC2CCCO2)oc2ccccc12 (stereo not drawn)	none (no result: Shiga inhibitor, CHX counter)
Cc1ccc(-n2c(N)c(C(=O)Nc3ccccc3F)sc2=S)cc1C	Pf growth 96h inconclusive
CCOC(=O)N1CCN(C(=O)C[C@@H]2C[C@@]3(C(=O)OC)CC(C)(C)CC=C3N(Cc3ccccc3)C2=O)CC1	none (no result: Shiga inhibitor, CHX counter, SARS PLP yeast, Pf growth 96h, Pf growth 48h)
CCc1nn(CC(=O)NC(C)CCc2ccccc2)c(=O)c2cc3occc3n12 (stereo not drawn)	none
COC(=O)Cc1ccc(OC(=O)c2cccc(S(=O)(=O)N3CCN(C)CC3)c2)cc1	none (no result: Shiga inhibitor, CHX counter)
c1ccc(COC2CCCN(Cc3nc(-c4cnccn4)no3)C2)cc1 (stereo not drawn)	Pf growth 96h inconclusive
O=C1/C(=C/c2ccco2)SC(=S)N1CCC(=O)N1CCCCC1CCO (stereo not drawn)	CHX counter 11, Pf growth 96h inconclusive, Pf growth 48h inconclusive
COc1ccc2nc(NC(=O)c3ccc(NC(=O)C4CCCO4)cc3)sc2c1 (stereo not drawn)	CHX counter 19, Pf growth 48h inconclusive
COc1cc2ccccc2cc1C(=O)Nc1ccccc1N1CCCC1	Pf growth 96h inconclusive, Pf growth 48h inconclusive, AMA1-RON2 inh inconclusive (no result: Shiga inhibitor, CHX counter)
CC(c1ccccc1F)n1cc(C(=O)NCCCc2nc3ccccc3[nH]2)nn1 (stereo not drawn)	none
COc1ccc(C(=O)N/C(=C\c2cn(S(=O)(=O)N(C)C)c3ccccc23)C(=O)NCCN2CCOCC2)cc1	none
CCN(C(=O)Cn1c(=O)n2nc(CCn3nc(C)cc3C)nc2c2ccccc21)c1cccc(C)c1	Pf growth 96h 2.6µM
O=C1c2[nH]nc(-c3ccccc3O)c2C(c2cccc(O)c2)N1Cc1ccco1 (stereo not drawn)	Pf growth 96h inconclusive
CCOC(=O)c1sc(NC(=O)Nc2ccccc2F)nc1C	Shiga inhibitor 75.4, CHX counter 86.4
O=C(Nc1nnc(-c2ccco2)s1)C1CC1	Shiga inhibitor 31, CHX counter 23, AMA1-RON2 inh inconclusive
COc1ccc(/C=C2\SC(=O)N(CCNC(=O)C3CC4C=CC3C4)C2=O)cc1 (stereo not drawn)	Shiga inhibitor 101, CHX counter 58
CC1(C(=O)NCc2ccccc2)CCC(=O)N1CC(F)(F)F (stereo not drawn)	none (no result: Shiga inhibitor, CHX counter, SARS PLP yeast, Pf growth 96h, Pf growth 48h)
